The list is not random: actives were taken first. Their share in the collection is about 5.7%.
HepG2 viability: qHTS for Inhibitors of TGF-b: Cytotox Counterscreen | HepG2 CAGA-GFP viability, ATP luminescence, 18 h | Potency, µM (top dose mostly 46.1 µM), without a hit: top-dose activity change, negative = cytotoxicity, usual class: cytotoxic | hit rate 0.76% among 410,000 | AID 588856, 2011; further: potency means the concentration at half of the fitted maximal effect
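CellTiter-Glo luminescence gave cytotoxicity after 18 hours at 37 degrees C. The cells were HepG2 CAGA-GFP in 1% FBS DMEM, stimulated with 500 pg/mL TGF-beta after compound addition. %Activity was normalised to no-cell wells (complete cell-killing) and DMSO (no toxicity), and curves were fitted and classified.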
ATXN viability: Viability Counterscreen for Primary qHTS for Inhibitors of ATXN expression; S2 cells (HEK-293 line with an ATXN2-luciferase reporter) viability, CellTiter-Fluor protease fluorescence, 24 h; Potency, µM (series often up to 56.7 µM), usual class: cytotoxic; hit rate 0.49% among 400,000; AID 651635, 2014; further: potency means the concentration at half of the fitted maximal effect; nearly all actives have a fitted effect of over 40% in size
ATXN2 expr inh: Primary qHTS for Inhibitors of ATXN expression. AID 1745845, 2022. Potency, µM (doses to about 57 µM), for the others: at the highest dose activity change, negative = inhibition, actives largely listed as inhibitors. hit rate 0.72% among 360,000. HEK-293 ATXN2-luciferase reporter, luminescence, 24 h; further: potency means the concentration at half of the fitted maximal effect; on the % scale 0 is the no-effect control and ±100 the full control effect; nearly all actives have a fitted effect of over 55% in size
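qHTS (up to 57 uM final) was run with 24 h compound exposure of reporter cells at 37 °C. Each well was multiplexed: SteadyGlo luminescence measured ATXN2-luciferase expression after a fluorogenic Gly-Phe-AFC viability readout (25 uM final).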
IL1B secr inh: qHTS for Inhibitors of Inflammasome Signaling: IL-1-beta AlphaLISA Primary Screen | hit rate 4.7% among 360,000 | activity change, % at 57.5 µM | THP-1 LPS/ATP IL-1B secretion, AlphaLISA, 16 h; active compounds read low; in the data active means activity change below about -50%; inconclusive means mostly about -30% to -49%; further: on the % scale 0 is the no-effect control and ±100 the full control effect
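Secreted IL-1B measured by AlphaLISA bead assay after 16 h compound exposure of THP-1 cells; compounds (final up to 57.5 uM) added 1 h before LPS (250 ng/mL) and ATP (1.25 mM) stimulation; lower signal means less secretion.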
TGFb SMAD3 inh: qHTS for Inhibitors of TGF-b | HepG2 CAGA-GFP TGF-b/SMAD3 reporter, GFP fluorescence, 18 h; TGF-beta stimulated, 500 pg/mL final | Potency, µM (series often up to 46.1 µM), for inactives: at the highest dose activity, negative = inhibition, hits mostly inhibitors | hit rate 1.2% among 410,000; further: potency means the concentration at half of the fitted maximal effect; on the % scale 0 is the no-effect control and ±100 the full control effect; nearly all actives have a fitted effect of over 65% in size
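HEPG2 CAGA-GFP reporter cells (1000/well, DMEM with 1% FBS) received compounds, then recombinant TGF-beta at 500 pg/mL final for 18 hours at 37 degrees C. Per-cell GFP summed per well was normalised to unstimulated and stimulated DMSO controls before curve fitting.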
An asterisk follows results filed as active; i = inactive; ? = inconclusive; nt = no result given; [ ] = dose if it differs, or a comment. Unless noted, the call rests on the fitted dose curve; in most records, active means well fitted curve in the direction sought with a large enough effect; inconclusive means small, poorly fitted or top-dose-only effect, or another doubt; inactive means no such curve, though single readings can be large; an effect the other way counts as inactive or inconclusive.

SMILES	HepG2 viability	ATXN viability	ATXN2 expr inh	IL1B secr inh	TGFb SMAD3 inh
O=C(CN1CCN(S(=O)(=O)c2cccc(Br)c2)CC1)NCCc1cccs1	-5%	i	-5%	-12	-30%
CCc1ccc(CNC(=O)CSc2cc(=O)n(C)c3ccc(Cl)cc23)cc1	-8%	i	-2%	nt	-7%
COc1cccc(OCC(=O)Nc2cc(Cl)ccc2Oc2ccccc2)c1	-13%	?	28µM*	-2	-1%
CCOC(=O)c1c(-c2ccccc2)oc2ccc(N(C(C)=O)S(=O)(=O)c3ccc(CC)cc3)cc12	-9%	?	?	nt	-5%
COc1ccc2oc(C(=O)NCCc3ccccc3)c(C)c2c1	-9%	i	4.5µM*	-27	-1%
CC(C)c1ccc(C2C3=C(CC(C)(C)CC3=O)NC3=C2C(=O)c2ccccc23)cc1 (stereo unspecified)	-10%	14µM*	?	?	?
c1cc2c3c(cccc3c1)C(N1CCCCCC1)=N2	-5%	i	-7%	5	-21%
CCN1CCN(c2ccc(S(=O)(=O)N3CCCCC3)cc2NC(=O)Cc2ccccc2)CC1	-54%	i	-5%	-12	-23%
CCCc1[nH]nc2c1C(c1ccc(O)cc1OCC)C(C#N)=C(N)O2 (stereo unspecified)	-14%	i	-22%	-76*	-8%
CC(=O)Nc1ccc(S(=O)(=O)NC2=C(N3CCN(c4ccc(F)cc4)CC3)C(=O)c3ccccc3C2=O)cc1	-96%	?	-15%	-7	11µM*
COc1ccc(OC)c(CCNC(=O)c2cc3c(=O)n(C)c4ccccc4c3n2C)c1	-21%	i	-7%	nt	?
CCC(C)[C@H]1CNCCN1CCC12CC3CC(CC(C3)C1)C2 (stereo partly specified)	-40%	i	-13%	-62*	-12%
CCOC(=O)N/N=C/C(Cl)=C/c1ccccc1	-9%	i	17%	-53*	5%
C=CC[C@H](CC(=O)N(CCO)Cc1ccccc1)C(=O)N[C@@H](COC(=O)[C@H](CC=C)CC(=O)OC(C)(C)C)Cc1c[nH]c2ccccc12	-26%	?	?	-62*	?
CCNc1nc(NCC)nc(N/N=C/c2ccc([N+](=O)[O-])o2)n1	-32%	i	-18%	7	?
CCc1ccc(CNCc2c(C(=O)O)n(Cc3ccc(C)cc3)c3cc(C)ccc23)cc1	18µM*	nt	-10%	nt	16µM*
CCn1c(CN2CCCCC2)nc2cc(NC(=O)COc3ccc(C(C)(C)C)cc3)ccc21	-3%	i	-8%	nt	0%
COc1cccc(C(=O)N2c3ccccc3Sc3ccccc32)c1	-27%	i	13%	-11	?
O=C(NN(c1ccccc1)c1ccccc1)c1ccc([N+](=O)[O-])o1	-97%	?	?	-93*	?
O=C(NCCCN1CCN(c2cccc(Cl)c2)CC1)c1cnn(-c2ccc(F)cc2)c1-n1cccc1	10µM*	?	35µM*	nt	?
Cc1ccc(-c2csc(NCCc3nc4cc(Cl)c(Cl)cc4n3CCCO)n2)cc1	-18%	i	-6%	-56*	?
O=C(Nc1ccc(-c2cnco2)cc1)c1ccccc1	7%	i	54%	-71*	1%
CCCC(=O)Nc1ccccc1Sc1ncnc2scc(-c3ccccc3)c12	-5%	i	0%	-77*	6%
O=C1C=CC(=O)N1c1ccccc1N1C(=O)C=CC1=O	-95%	35µM*	?	-98*	?
COc1cc2c(cc1NC(=O)COC(=O)C1CC(=O)N(Cc3ccco3)C1)oc1ccccc12 (stereo unspecified)	-25%	i	36%	-56*	5%
SMILES	HepG2 viability	ATXN viability	ATXN2 expr inh	IL1B secr inh	TGFb SMAD3 inh
Cc1cnc(C)c(-c2cc(F)cc3c2OC(CNC(=O)CN2CCCC2)C3)n1 (stereo unspecified)	nt	i	nt	nt	nt
CCN(CC)c1ccc(N=Cc2ccccc2[N+](=O)[O-])cc1	8.9µM*	?	?	-5	?
Cc1ccc(S(=O)(=O)Oc2ccccc2/C=N/N=C(N)N)cc1	-74%	i	-30%	-127*	?
CCOc1cccc2sc(N(CCN(C)C)C(=O)c3cc4ccccc4cc3OC)nc12	-53%	?	20µM*	-58*	?
O=C(CSc1n[nH]c(-c2ccccc2)n1)NCCCc1ccccc1	-27%	nt	nt	nt	?
O=C(NNC1=C(C(=O)C(F)(F)F)CCC1)c1cccc(Cl)c1	10µM*	?	?	73	?
Cc1cc(C)c(OCC(=O)N(Cc2ccc(N(C)C)cc2)C2CCS(=O)(=O)C2)c(C)c1 (stereo unspecified)	11%	i	-20%	-72*	9%
CN(C)c1ccc(/C=C/c2cc3ccccc3cn2)cc1	-45%	nt	nt	nt	11µM*
O=C(CCCCn1c(=O)[nH]c2ccsc2c1=O)N1CCN(c2cccc(C(F)(F)F)c2)CC1	-49%	?	?	nt	10µM*
CCC(=O)N1CCc2cc(S(=O)(=O)NC(C(=O)NCCc3ccc(OC)c(OC)c3)C(C)C)ccc21 (stereo unspecified)	-18%	i	14%	nt	-1%
O=S(=O)(Nc1cc(F)ccc1F)c1ccc2[nH]c3c(c2c1)CCCC3	-52%	?	?	nt	?
COc1cc(/C=C/c2cncc(/C=C/c3cc(OC)c(OC)c(OC)c3)c2)cc(OC)c1OC	3%	nt	nt	nt	18%
CCOc1c(N2CCOCC2)cnn(C)c1=O	nt	i	-1%	nt	nt
CC(C)N(C(=O)[C@H]1C[C@H](CC(=O)NCCCN(C)C)C(=O)N2CCc3c([nH]c4cc(CCC(=O)N(C)C)ccc34)[C@]12C)C(C)C	-16%	i	10%	15	21%
CC(=O)N1CCN(c2ccc(NC(=O)c3ccc(Cl)cc3)cc2)CC1	-25%	i	-5%	-3	-21%
CCOc1ccc(CCNC(=O)Cn2nc(-c3ccc(C)cc3)ccc2=O)cc1OCC	-13%	nt	nt	nt	?
Cc1ccccc1-c1ccc(CN2C(C)C(=O)N(Cc3cn(Cc4ccco4)nn3)CCS2(=O)=O)cc1 (stereo unspecified)	-36%	?	?	?	?
Cc1ccc(NC(=O)C2CCN(c3nc4ccccc4[nH]3)CC2)c(C)c1	-31%	nt	nt	nt	0%
COC(=O)c1c(OCc2ccccn2)cc(=O)n2c1CCN(Cc1cccc(C(F)(F)F)c1)CC2	nt	i	nt	nt	nt
CC(C)c1ccc(NC(=O)C2Cc3c(-c4cccc(F)c4)ccnc3O2)cc1 (stereo unspecified)	-21%	?	-2%	-67*	-27%
O=C(C1COc2ccccc2O1)N1CCN(c2ccc(F)cc2)CC1 (stereo unspecified)	1%	i	-10%	-20	0%
